Test results published in PubChem BioAssay (NCATS).
Results filed as inconclusive are left out. Unmarked numbers belong to inactive results. Calls of active or inactive are those of the source. Calls come from the whole dose curve; as a rule, active = well fitted curve in the direction sought with a large enough effect; inconclusive = small, poorly fitted or top-dose-only effect, or another doubt; inactive = no such curve, though single readings can be large or run the other way.
% is set by controls: 0 for no effect and ±100 for the full control effect; potency is the fitted concentration of half-maximal effect.

Experiment: qHTS Assay for Identifying Gametocytocidal Compounds (AID 743244);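 for max response: actives lower the fluorescent signal which means gametocytes are killed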
Conditions: P. falciparum 3D7 stage III-V gametocytes, alamarBlue, 72 h; max response: hits give low values
Method in brief: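 Stage III-V P. falciparum 3D7 gametocytes, 20,000 per well, were exposed to compounds for 72 h at 37C, 5% CO2. AlamarBlue was then added for 24 h and viability was read as fluorescence at Ex 525/Em 598 nm.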
CCCCNc1ccc(C(=O)OCCN(CC)CC)cc1 gave a max response of -4.4%.
With O=C(CCCCC(=O)Nc1c(I)cc(I)c(C(=O)O)c1I)Nc1c(I)cc(I)c(C(=O)O)c1I the max response was 35.4%.
With CCCCCCCCCCCCCCCCCCNC(=O)OC1CCN(C(=O)OC[C@H](COC(=O)N(Cc2cccc[n+]2CC)C(=O)c2ccccc2OC)OC)CC1 the Potency was 15.8 µM (active).
For CN(C(=O)C(Cl)Cl)c1ccc(OC(=O)c2ccco2)cc1, the max response was 8.61%.
For CC(=O)CC/C=C(\C)CC/C=C(\C)CC/C=C(\C)CCC=C(C)C, the max response was -1.07%.
With CN1CCC(=C2c3ccccc3CCc3cccnc32)CC1 the max response was 7.49%.
In the case of O=C(OCC1(COC(=O)c2cccnc2)CCCC(COC(=O)c2cccnc2)(COC(=O)c2cccnc2)C1O)c1cccnc1, the max response was -9.22%.
O=C1OC2(c3ccccc31)c1cc(I)c(O)c(I)c1Oc1c2cc(I)c(O)c1I gave a max response of -3.42%.
For Nc1c[n+](N2CCOCC2)no1, the max response was 2.15%.
In the case of CC1c2ccccc2CN1NC(=O)c1ccc(Cl)c(S(N)(=O)=O)c1 (centres undefined), the max response was 33.5%.
With CCOC(=O)O[C@]1(C(=O)OCCl)CC[C@H]2[C@@H]3CCC4=CC(=O)C=C[C@]4(C)[C@H]3[C@@H](O)C[C@@]21C the max response was -2.36%.
With CCCCCC1Nc2cc(C(F)(F)F)c(S(N)(=O)=O)cc2S(=O)(=O)N1 (centres undefined) the max response was 13.4%.
Cc1cccc(N(C)C(=S)Oc2ccc3c(c2)CCC3)c1 gave a max response of 14.9%.
With CCOC(=O)c1ccc(OCCN2C[C@H](O)[C@@H](O)[C@H](O)[C@H]2CO)cc1 the max response was -1.08%.
Work on CCCC(=O)O[C@]1(C(=O)CCl)[C@@H](C)C[C@H]2[C@@H]3CCC4=CC(=O)C=C[C@]4(C)[C@@]3(F)C(=O)C[C@@]21C yielded a max response of 13.2%.
CCN1CCN(C(=O)N[C@@H](C(=O)N[C@@H]2C(=O)N3[C@@H]2SC(C)(C)[C@H]3C(=O)O)c2ccccc2)C(=O)C1=O showed a max response of -7.03%.
For COc1cc(C(=O)NC2CCCNC2)cc(OC)c1OC (centres undefined), the max response was -0.328%.
For O=C(CS(=O)Cc1ccco1)NC/C=C\COc1cc(CN2CCCCC2)ccn1 (centres undefined), the max response was 9.57%.
In the case of CCC1=C[C@@H]2CN(C1)Cc1c([nH]c3ccccc13)[C@@](C(=O)OC)(c1cc3c(cc1OC)N(C)[C@H]1[C@@](O)(C(=O)OC)[C@H](OC(C)=O)[C@]4(CC)C=CCN5CC[C@]31[C@@H]54)C2, the Potency was 11.2 µM (active).
CCN1CCN(c2cc(-c3ccc(F)cc3)c3c(n2)CCCCCC3)CC1 gave a max response of 9.24%.
Compound NCC(=O)O has a max response of -6.74%.
O=C(O)Cc1ccc(OCCNC[C@H](O)c2ccccc2)cc1 gave a max response of -2.47%.
Work on O=P(O)(O)OCC(O)CO (centres undefined) yielded a max response of 11.3%.
For CC(=O)N(CC(O)CO)c1c(I)c(C(=O)NCCO)c(I)c(C(=O)NCC(O)CO)c1I (centres undefined), the max response was 13.7%.
With O=C(O)c1[nH]n(-c2ccc(S(=O)(=O)O)cc2)c(=O)c1N=Nc1ccc(S(=O)(=O)O)cc1 the max response was -0.65%.
Compound Cc1ccccc1N1CCN(CCc2nnc3n2CCCC3)CC1 has a max response of -15.7%.
Work on CO[C@@]1(NC(=O)CSC[C@@H](N)C(=O)O)C(=O)N2C(C(=O)O)=C(CSc3nnnn3C)CS[C@@H]21 yielded a max response of 3.25%.
In the case of c1ccc(C(O[C@H]2CCCN(CCc3ccc4c(c3)OCO4)C2)c2ccccc2)cc1, the max response was -6.18%.
Compound O=C(O)CNC(=O)CNC(=O)CNC(=O)CSC(=O)c1ccccc1 has a max response of 0.93%.
Compound CC(=O)Nc1ccn(C2COC(COC(=O)c3ccccc3)O2)c(=O)n1 (centres undefined) has a max response of -5.34%.
In the case of CCCCC/C=C\C/C=C\CCCCCCCC(=O)NC(C)c1ccccc1 (centres undefined), the max response was -1.75%.
In the case of CCc1cc(S(=O)(=O)O)c2cc(C(C)C)cccc1-2, the max response was 0.277%.
CCC(C(=O)NC(=O)NC(C)=O)c1ccccc1 (centres undefined) gave a max response of -11.8%.
CC(=O)O[C@@H]1C(=O)O[C@@H]2[C@H]1OC(=O)[C@@H]2OC(C)=O gave a max response of 14.5%.
In the case of O=C1[C@@H]2[C@H]3CC[C@H](C3)[C@@H]2C(=O)N1CCCCN1CCN(c2ncccn2)CC1, the max response was 4.19%.
In the case of Nc1nnnn1-c1ccccc1, the max response was 2.05%.
CC(=O)OCC[N+](C)(C)C gave a max response of 0.348%.
Compound CC[C@@H]([C@H](C)O)n1ncn(-c2ccc(N3CCN(c4ccc(OC[C@@H]5CO[C@@](Cn6cncn6)(c6ccc(F)cc6F)C5)cc4)CC3)cc2)c1=O has a max response of 13.4%.
O=C(CCC1CCN(Cc2ccccc2)CC1)c1ccc2c(c1)NCCCC2 gave a max response of -4.54%.
